# Measured values published in the supplement of paper PMC8728848.
# This is one part of a sample in which the strongest signals are shown more often than they occur.
# How the values were obtained:
# Assay in all cases: glycan array binding signal (z-score within array); higher = stronger binding
# Details in all cases: glycan notation: IUPAC condensed, linker removed
# [1] = target: GlcNAc(b1-2)[GlcNAc(b1-6)]Man(a1-6)[GlcNAc(b1-2)Man(a1-3)]Man(b1-4)GlcNAc(b1-4)GlcNAc
# Method in brief: (§1)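 Glycan array binding is given as a within-array Z-score, which can be read as non-binding when negative. The arrays, 3228 of them, came from the Consortium for Functional Glycomics database and were retained only where the protein sequence was available. Z-scores were averaged across arrays of the same protein sequence at different concentrations or buffers and across linkers.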
# [2] = target: GlcNAc(b1-3)Gal(b1-4)GlcNAc(b1-2)Man(a1-3)[GlcNAc(b1-3)Gal(b1-4)GlcNAc(b1-2)Man(a1-6)]Man(b1-4)GlcNAc(b1-4)[Fuc(a1-6)]GlcNAc
# Method in brief: as §1
# [3] = target: GlcNAc(b1-3)Gal(b1-4)GlcNAc(b1-3)Gal(b1-4)GlcNAc(b1-2)Man(a1-3)[GlcNAc(b1-3)Gal(b1-4)GlcNAc(b1-3)Gal(b1-4)GlcNAc(b1-2)Man(a1-6)]Man(b1-4)GlcNAc(b1-4)[Fuc(a1-6)]GlcNAc
# Method in brief: as §1
# [4] = target: GlcNAc(b1-3)Gal(b1-4)GlcNAc(b1-3)Gal(b1-4)GlcNAc(b1-3)Gal(b1-4)GlcNAc(b1-3)Gal(b1-4)GlcNAc(b1-2)Man(a1-3)[GlcNAc(b1-3)Gal(b1-4)GlcNAc(b1-3)Gal(b1-4)GlcNAc(b1-3)Gal(b1-4)GlcNAc(b1-3)Gal(b1-4)GlcNAc(b1-2)Man(a1-6)]Man(b1-4)GlcNAc(b1-4)[Fuc(a1-6)]GlcNAc
# Method in brief: as §1
# [5] = target: GlcNAc(b1-3)Gal(b1-4)GlcNAc(b1-3)Gal(b1-4)GlcNAc(b1-3)GalNAc
# Method in brief: as §1
# [6] = target: GlcNAc(b1-4)GlcNAc
# Method in brief: as §1
# [7] = target: Neu5Ac(a2-3)Gal(b1-3)GlcNAc(b1-2)Man
# Method in brief: as §1
# [8] = target: Neu5Ac(a2-3)Gal(b1-3)GlcNAc(b1-6)GalNAc
# Method in brief: as §1
# [9] = target: Neu5Ac(a2-3)Gal(b1-4)GlcNAc(b1-3)GalNAc
# Method in brief: as §1
# [10] = target: Neu5Ac(a2-3)Gal(b1-4)GlcNAc(b1-6)GalNAc
# Method in brief: as §1
# [11] = target: Neu5Ac(a2-3)Gal(b1-4)[Fuc(a1-3)]GlcNAc(b1-3)GalNAc
# Method in brief: as §1
# [12] = target: Neu5Ac(a2-3)GalNAc
# Method in brief: as §1
# [13] = target: Neu5Ac(a2-6)Gal(b1-4)GlcNAc(b1-2)Man(a1-3)[Neu5Ac(a2-6)Gal(b1-4)GlcNAc(b1-2)Man(a1-6)]Man(b1-4)GlcNAc(b1-4)GlcNAc
# Method in brief: as §1
# [14] = target: Neu5Ac(a2-6)Gal(b1-4)GlcNAc(b1-3)[Neu5Ac(a2-6)Gal(b1-4)GlcNAc(b1-6)]GalNAc
# Method in brief: as §1
# [15] = target: Neu5Ac(a2-6)GalNAc(b1-4)GlcNAc6S
# Method in brief: as §1
# [16] = target: Neu5Ac(a2-8)Neu5Ac(a2-8)Neu5Ac
# Method in brief: as §1
# [17] = target: Neu5Ac(b2-6)GalNAc
# Method in brief: as §1
# [18] = target: Neu5Gc(a2-3)Gal(b1-4)GlcNAc
# Method in brief: as §1
binder,measurement,setting,value
ClecSol-Fc (Cryptosporidium parvum) (protein) CPEGWISNGEKTRCFKLVTFDRPRTFSHGFKACNDLGGTEVETRRRNGSKETNEYPVTLASVYKLSDEEAIRRTLVEQGDIHKTANGCFVGLRKYAFFRYPPGWYWIDSGSPVSVRDSEINWTSSYNASWLLRFKFPFEKCGFFDIGGLGRRPCWLIDSELSCAVCGTVAYDSGGLNPNKYSELIKQTDEIISKEPKLDLPGYNNLNCTDAWENNLSVGLCQNVSNILDSAWSSYQSSLNFPSINFNWKEDSTNEGGDQVYHNSYLDLPRYKQKKTFYWDQDPGTIPALSDEMKLIGLSAQPTYHPLDRSSSGSFESDSTESGRANEERNDTLEEMIYKQSSDSIEDILVPVTKPIFSDYSSIGRNSGVEEVYSSNVSTISSKGVVFPNTTTSSDNDFTKNNPANSSKHTSTSTTTNTTTTTTRTTTTTTTTTTTTTTTTTTTTETTTTKKSTTATKNTTTT,glycan array binding signal (z-score),[1],-0.117
same,glycan array binding signal (z-score),[2],0.693
same,glycan array binding signal (z-score),[3],-0.079
same,glycan array binding signal (z-score),[4],0.18
same,glycan array binding signal (z-score),[5],0.074
same,glycan array binding signal (z-score),[6],5.31
same,glycan array binding signal (z-score),[7],-0.101
same,glycan array binding signal (z-score),[8],-0.123
same,glycan array binding signal (z-score),[9],-0.229
same,glycan array binding signal (z-score),[10],-0.11
same,glycan array binding signal (z-score),[11],-0.101
same,glycan array binding signal (z-score),[12],0.005
same,glycan array binding signal (z-score),[13],-0.172
same,glycan array binding signal (z-score),[14],-0.216
same,glycan array binding signal (z-score),[15],-0.03
same,glycan array binding signal (z-score),[16],0.518
same,glycan array binding signal (z-score),[17],-0.003
same,glycan array binding signal (z-score),[18],-0.119
